Experimental data taken from PubChem BioAssay (Tox21).
Values joined by “and” are separate entries in the source; they are usually repeats but may differ in a detail not shown here. Equal values may be shown once. Inconclusive results are not listed. A structure can be active in one record and inactive in another. Active and inactive are the calls of the source. Calls follow the shape of the full dose curve.

experiment: qHTS assay for small molecule agonists of the p53 signaling pathway - cell viability (AID 651633); conditions: p53RE-bla HCT-116 viability, ATP luminescence, 16 h; series mostly up to 83.3 µM; activity change, negative = cytotoxicity: at the top concentration; also: nearly all actives have a fitted effect of over 30% in size;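 as to activity change, negative = cytotoxicity: p53RE-bla HCT reporter cells with a stable beta-lactamase p53 reporter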
Excerpt: National Center for Advancing Translational Sciences [NCATS]
NIH Chemical Genomics Center [NCGC]
U.S. Environmental Protection Agency [EPA]
National Institutes of Environmental Health Sciences [NIEHS]
National Toxicology Program [NTP]
U.S. Food and Drug Administration [FDA]
p53, a tumor suppressor protein, is activated following cellular insult, including DNA damage and other cellular stresses. The activation of p53 regulates cell fate by inducing DNA repair, cell cycle arrest, apoptosis, or cellular senescence. The activation of p53, therefore, is a good indicator of DNA damage and other cellular stresses. […] The activation of the reporter gene under culture conditions can be detected by fluorescence intensity. This cell line was used to screen the Tox21 compound library in a 1536-well plate format and to identify agonists that activate the p53 signaling pathway.
Tox21 Assay Protocol Summary:
The p53RE-bla cells were dispensed at 4,000 cells/5 ul/well in 1536-well black wall/clear bottom plates using a Multidrop dispenser. After the assay plates were incubated at a 37 C/5% CO2 incubator for 5 hours, 23 nL of compounds dissolved in DMSO, positive controls or DMSO only was transferred to the assay plate by a pin tool. The plates were incubated at 37 C for 16 hours. After 1 uL of LiveBLAzerTM B/G FRET substrate was added using a Flying Reagent Dispenser, the plates were incubated at room temperature for 2 hours, and fluorescence intensity was measured by an Envision plate reader.
For cell viability readout that measures cytotoxicity, 4 ul/well of CellTiter-Glo reagent was added into the assay plates using a Flying Reagent Dispenser. After 30 min incubation at room temperature, the luminescence intensity in the plates was measured using a ViewLux plate reader.
% is scaled to controls: 0 for no effect and ±100 for the full control effect; potency is read from the fitted curve at half-maximal effect.

SMILES	activity change, negative = cytotoxicity	Potency
COC(=O)C(C)N(C(=O)Cc1ccccc1)c1c(C)cccc1C (stereo not given)	13.8% (inactive)	–
O=C(CCl)c1ccc(Cl)cc1Cl	–	5.96 µM (active) and 9.69 µM (active) and inactive
CC(C)(Cl)[N+](=O)[O-]	-10.4% [at 95.3 µM] (inactive)	–
CN1[C@@H]2CC[C@H]1CC(OC(=O)c1cc(Cl)cc(Cl)c1)C2 (stereo not given in full)	-14.1% (inactive)	–
N#CCC#N	3.68% (inactive)	–
C=CC(=O)OCC(C)C	-17.8% (inactive)	–
CC(C)=CCOc1c2occc2cc2ccc(=O)oc12	10.7% (inactive)	–
COP(=S)(OC)Oc1ccc([N+](=O)[O-])cc1Cl	-8.62% (inactive)	–
CC(C)N(C(=O)COc1nnc(C(F)(F)F)s1)c1ccc(F)cc1	-19.7% (inactive)	–
CCCCCCCCCCOC(=O)c1ccccc1C(=O)OCCCCCCCCCC	12.4% (inactive)	–
O=C(NC(=O)c1c(F)cccc1F)Nc1cc(Cl)c(Oc2ncc(C(F)(F)F)cc2Cl)c(Cl)c1	–	7.37 µM (active)
Clc1ccc(C(OCCN2CCCCC2)c2ccccc2)cc1 (stereo not given)	11.7% [at 39.1 µM] (inactive)	–
Nc1ccc(N=Nc2ccc(-c3ccc(N=Nc4c(S(=O)(=O)O)cc5cc(S(=O)(=O)O)c(N=Nc6ccccc6)c(O)c5c4N)cc3)cc2)c(N)c1	12% (inactive)	–
CC(=O)NC1CCSC1=O (stereo not given)	–	inactive
O=C(O)C(F)(F)C(F)(F)C(F)(F)C(F)(F)C(F)(F)C(F)(F)C(F)(F)C(F)(F)C(F)(F)C(F)(F)F	7.82% (inactive)	–
CCOC(=O)[C@]1(c2ccccc2)Oc2ccccc2[C@@H]1N	-21.7% (inactive)	–
C[C@@H]1CC[C@H]2[C@@H](C)C(=O)O[C@@H]3O[C@@]4(C)CC[C@@H]1[C@]32OO4	-15.9% (inactive)	–
ClC=C(Cl)Cl	–	inactive
Nc1nc(N)nc(N)n1	22.9% [at 95.3 µM] (inactive)	–
Brc1ccccc1	16.3% (inactive)	–

SMILES	activity change, negative = cytotoxicity	Potency
Nc1nc(=S)[nH][nH]1	4.71% (inactive)	–
CCC(C)(NC(=O)c1cc(Cl)c(C)c(Cl)c1)C(=O)CCl (stereo not given)	–	61.5 µM (active)
O=C1NCN(c2ccccc2)C12CCN(CCCOc1ccc(F)cc1)CC2	-14.7% (inactive)	–
CCC(COC(=O)c1cc(OC)c(OC)c(OC)c1)(c1ccccc1)N(C)C (stereo not given)	-18.3% (inactive)	–
COc1nn(CSP(=S)(OC)OC)c(=O)s1	37.5% (inactive)	–
CN(N=O)c1ccc([N+](=O)[O-])cc1	11.8% (inactive)	–
CCOP(=S)(OCC)SCn1nnc2ccccc2c1=O	–	27.3 µM (active)
CCC(Br)(CC)C(=O)NC(N)=O	25.4% (inactive)	–
COC(=O)C(Br)CBr (stereo not given)	23.7% (inactive)	–
O=C=Nc1ccc(Cl)cc1	-4.2% (inactive)	–
NCCCNCCCN	-5.82% [at 95.3 µM] (inactive)	–
CC(C)N(CCC(C(N)=O)(c1ccccc1)c1ccccn1)C(C)C (stereo not given)	9.91% (inactive)	–
ClCc1ccccc1	28.1% (inactive)	–
CCOc1ccc(C(C)(C)COCc2cccc(Oc3ccccc3)c2)cc1	2.12% (inactive)	–
C(=NC1CCCCC1)=NC1CCCCC1	–	30.8 µM (active) and 17.2 µM (active)
CCOC(=O)C(Cl)C(C)=O (stereo not given)	-9.36% [at 95.3 µM] (inactive)	–
CNC(C)Cc1ccccc1OC (stereo not given)	4.35% (inactive)	–
C/C=C/C=O	14.4% (inactive)	–
NC(=O)CI	-15.2% [at 95.3 µM] (inactive)	–
CO[C@@H]1[C@H](OC(=O)NC(=O)CCl)CC[C@]2(CO2)[C@H]1[C@@]1(C)O[C@@H]1CC=C(C)C	-20% [at 39.1 µM] (inactive)	–
